# Test results: the supplement of paper PMC12494721
# Where a name gives a salt, the structure may show the parent alone.
# Test system: Klebsiella aerogenes DSM 30053
# Experiment: growth (OD595) fold change vs plate DMSO controls (fold change (ratio)); higher = more growth
# Settings: incubation time: 27 h, anaerobic, 37 °C
# Procedure, shortened: (§1)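 The measure reported is growth, taken as fold change against the median of DMSO controls on the same plate. Anaerobic mGAM cultures in 96-well plates (27 h, 37 °C) were read at 595 nm, blank-subtracted, corrected for compound background using 20 µM compound solutions in water, and multiplied by a calibration factor of 5 to give OD. Any fold change above 1.5 became NA, and 2 biological replicates were averaged.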
row,Structure (SMILES),growth
1,Oc1ncnc2[nH]ncc12 [Allopurinol] (20 µM),0.974
2,COc1ccc(CN(CCN(C)C)c2ccccn2)cc1 [Pyrilamine maleate] (20 µM),0.981
3,CC(C)(C#N)c1cc(Cn2cncn2)cc(C(C)(C)C#N)c1 [Anastrozole] (20 µM),1.01
4,COC1=CC(=O)C[C@@H](C)[C@]12Oc1c(Cl)c(OC)cc(OC)c1C2=O [Griseofulvin] (20 µM),0.922
5,CC(C)(C)NCC(O)COc1cccc2c1CC(O)C(O)C2 (stereo unspecified) [Nadolol] (20 µM),1.03
6,CC1=C(CC(=O)O)c2cc(F)ccc2/C1=C\c1ccc([S+](C)[O-])cc1 (stereo unspecified) [Sulindac] (20 µM),1.02
7,O=C1NCN(c2ccccc2)C12CCN(CCCC(c1ccc(F)cc1)c1ccc(F)cc1)CC2 [Fluspirilene] (20 µM),1.01

# Test system: Ruminococcus gnavus DSM 108212
# Experiment: as above
# Settings: incubation time: 27 h, anaerobic, 37 °C
# Procedure, shortened: as §1
row,Structure (SMILES),growth
1,CC(C)(C)NC[C@H](O)c1ccc(O)c(CO)c1 [Levalbuterol hydrochloride] (20 µM),0.865
2,C[N+]1(CCCCC[N+]2(C)CCCC2)CCCC1 [Pentolinium bitartrate] (20 µM),0.709
3,O=C1c2cccc(O)c2C(=O)c2c(O)cccc21 [Danthron] (20 µM),0.841
4,O=C(N/N=C/c1ccc([N+](=O)[O-])o1)c1ccc(O)cc1 [Nifuroxazide] (20 µM),1.2
5,COC(=O)Nc1nc2cc(Sc3ccccc3)ccc2[nH]1 [Fenbendazole] (20 µM),1.09
6,CN(C)CCOC(c1ccccc1)c1ccccc1.Cn1c(=O)c2[nH]c(Cl)nc2n(C)c1=O [Dimenhydrinate] (20 µM),1.06
7,CCc1ccc(C(=O)C(C)CN2CCCCC2)cc1 (stereo unspecified) [Eperisone Hydrochloride] (20 µM),0.991
8,CC12CC3CC(C)(C1)CC(N)(C3)C2 [Memantine hydrochloride] (20 µM),0.997
9,COc1ccc2[nH]cc(CCNC(C)=O)c2c1 [Melatonin] (20 µM),0.789
10,CCC(=O)O[C@]1(C(=O)CCl)[C@@H](C)C[C@H]2[C@@H]3CCC4=CC(=O)C=C[C@]4(C)[C@@]3(F)[C@@H](O)C[C@@]21C [Clobetasol propionate] (20 µM),0.908
11,CC[C@@H](CO)NCCN[C@@H](CC)CO [Ethambutol dihydrochloride] (20 µM),0.965
12,CC(=O)CC(c1ccc([N+](=O)[O-])cc1)c1c(O)c2ccccc2oc1=O (stereo unspecified) [Acenocoumarol] (20 µM),0.886
13,CCOC1O[C@H]([C@@H](COCc2ccccc2)OCc2ccccc2)[C@H](OCc2ccccc2)[C@H]1O (stereo partly specified) [Tribenoside] (20 µM),0.972
14,COc1ccc(C[C@@H]2c3cc(OC)c(OC)cc3CC[N@+]2(C)CCC(=O)OCCCCCOC(=O)CC[N@@+]2(C)CCc3cc(OC)c(OC)cc3[C@H]2Cc2ccc(OC)c(OC)c2)cc1OC [Cisatracurium besylate] (20 µM),1.01
15,O=C1CN2Cc3c(ccc(Cl)c3Cl)N=C2N1 [Anagrelide] (20 µM),1.14
16,Cc1c(C)c2c(c(C)c1O)CCC(C)(C(=O)O)O2 (stereo unspecified) [Trolox] (20 µM),0.896
17,COc1cc(C(=O)NCc2ccc(OCCN(C)C)cc2)cc(OC)c1OC [Trimethobenzamide hydrochloride] (20 µM),1.04
18,CC=CC(=O)N(CC)c1ccccc1C [Crotamiton] (20 µM),1.07
19,CCOC(=O)C1=C(C)NC(C)=C(C(=O)OCC)C1c1ccccc1/C=C/C(=O)OC(C)(C)C [Lacidipine] (20 µM),1.12
20,CCOC(=O)CC(=O)N1CCSC1COc1ccccc1OC (stereo unspecified) [Moguisteine] (20 µM),0.951

row,Structure (SMILES),growth
1,CC(=O)OCC(=O)NCCCOc1cccc(CN2CCCCC2)c1 [Roxatidine acetate hydrochloride] (20 µM),0.677
2,Clc1ccc(C(Cn2ccnc2)OCc2csc3c(Cl)cccc23)c(Cl)c1 (stereo unspecified) [Sertaconazole nitrate] (20 µM),0.501
3,CC[N+](C)(CC)CCOC(=O)C1c2ccccc2Oc2ccccc21 [Methantheline bromide] (20 µM),0.897
4,CN1[C@@H]2CC[C@H]1C[C@@H](OC(c1ccccc1)c1ccccc1)C2 [Benztropine mesylate] (20 µM),1
5,Nc1c(Br)cc(Br)cc1CN[C@H]1CC[C@H](O)CC1 [Ambroxol hydrochloride] (20 µM),0.75
6,COCCCC/C(=N\OCCN)c1ccc(C(F)(F)F)cc1 [Fluvoxamine maleate] (20 µM),0.962
7,Clc1ccc(COC(Cn2ccnc2)c2ccc(Cl)cc2Cl)c(Cl)c1 (stereo unspecified) [Miconazole] (20 µM),0.232
8,CCCCCCCCCCCCCCCC[N+](C)(C)CCN(Cc1ccc(OC)cc1)c1ncccn1 [Thonzonium bromide] (20 µM),1
9,CCCN(CCC)C(=O)C(CCC(=O)O)NC(=O)c1ccccc1 (stereo unspecified) [Proglumide] (20 µM),0.78
10,CN(C)CCC(c1ccc(Br)cc1)c1ccccn1 (stereo unspecified) [Brompheniramine maleate] (20 µM),1.17
11,c1coc(CNc2ncnc3[nH]cnc23)c1 [Kinetin] (20 µM),0.855
12,C#C[C@]1(O)CC[C@H]2[C@@H]3CCC4=CC(=O)CC[C@@H]4[C@H]3CC[C@@]21C [Norethindrone] (20 µM),1.22
13,Oc1ncnc2[nH]ncc12 [Allopurinol] (20 µM),1.02
14,COc1ccc(CN(CCN(C)C)c2ccccn2)cc1 [Pyrilamine maleate] (20 µM),0.868
15,CC(C)(C#N)c1cc(Cn2cncn2)cc(C(C)(C)C#N)c1 [Anastrozole] (20 µM),1.02
16,COC1=CC(=O)C[C@@H](C)[C@]12Oc1c(Cl)c(OC)cc(OC)c1C2=O [Griseofulvin] (20 µM),0.915
17,CC(C)(C)NCC(O)COc1cccc2c1CC(O)C(O)C2 (stereo unspecified) [Nadolol] (20 µM),0.969
18,CC1=C(CC(=O)O)c2cc(F)ccc2/C1=C\c1ccc([S+](C)[O-])cc1 (stereo unspecified) [Sulindac] (20 µM),1.3
19,O=C1NCN(c2ccccc2)C12CCN(CCCC(c1ccc(F)cc1)c1ccc(F)cc1)CC2 [Fluspirilene] (20 µM),1.01
